Source: the supplement of paper PMC11001985

compound: C#CCNC(=O)CCSSCCC(=O)NCCc1ccc(C=O)c(C=O)c1; test: lysine labeling ratio R10:1 (500 µM / 50 µM probe), SILAC-ABPP in living cells; higher = lower intrinsic lysine reactivity toward the probe, active = 2 or less; conditions: HeLa; probe concentrations 500 vs 50 µM
Procedure, shortened: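 Measurements came from LC-MS/MS on a TIMS-TOF Pro of mixed SILAC light and heavy HeLa lysates after click to biotin-azide, trypsin digestion, neutravidin capture, DTT release and alkylation. Before lysis, the living cells sat in PBS at room temperature with 50 µM or 500 µM of an alkyne-tagged, disulfide-linked lysine probe, and labels were swapped forward and reverse. R per lysine is the median across both swap directions of the filtered median high-probe/low-probe MS1 peptide ratio. The cap is 20.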

Sequence of UniProt P32004 (P32004 whole entry): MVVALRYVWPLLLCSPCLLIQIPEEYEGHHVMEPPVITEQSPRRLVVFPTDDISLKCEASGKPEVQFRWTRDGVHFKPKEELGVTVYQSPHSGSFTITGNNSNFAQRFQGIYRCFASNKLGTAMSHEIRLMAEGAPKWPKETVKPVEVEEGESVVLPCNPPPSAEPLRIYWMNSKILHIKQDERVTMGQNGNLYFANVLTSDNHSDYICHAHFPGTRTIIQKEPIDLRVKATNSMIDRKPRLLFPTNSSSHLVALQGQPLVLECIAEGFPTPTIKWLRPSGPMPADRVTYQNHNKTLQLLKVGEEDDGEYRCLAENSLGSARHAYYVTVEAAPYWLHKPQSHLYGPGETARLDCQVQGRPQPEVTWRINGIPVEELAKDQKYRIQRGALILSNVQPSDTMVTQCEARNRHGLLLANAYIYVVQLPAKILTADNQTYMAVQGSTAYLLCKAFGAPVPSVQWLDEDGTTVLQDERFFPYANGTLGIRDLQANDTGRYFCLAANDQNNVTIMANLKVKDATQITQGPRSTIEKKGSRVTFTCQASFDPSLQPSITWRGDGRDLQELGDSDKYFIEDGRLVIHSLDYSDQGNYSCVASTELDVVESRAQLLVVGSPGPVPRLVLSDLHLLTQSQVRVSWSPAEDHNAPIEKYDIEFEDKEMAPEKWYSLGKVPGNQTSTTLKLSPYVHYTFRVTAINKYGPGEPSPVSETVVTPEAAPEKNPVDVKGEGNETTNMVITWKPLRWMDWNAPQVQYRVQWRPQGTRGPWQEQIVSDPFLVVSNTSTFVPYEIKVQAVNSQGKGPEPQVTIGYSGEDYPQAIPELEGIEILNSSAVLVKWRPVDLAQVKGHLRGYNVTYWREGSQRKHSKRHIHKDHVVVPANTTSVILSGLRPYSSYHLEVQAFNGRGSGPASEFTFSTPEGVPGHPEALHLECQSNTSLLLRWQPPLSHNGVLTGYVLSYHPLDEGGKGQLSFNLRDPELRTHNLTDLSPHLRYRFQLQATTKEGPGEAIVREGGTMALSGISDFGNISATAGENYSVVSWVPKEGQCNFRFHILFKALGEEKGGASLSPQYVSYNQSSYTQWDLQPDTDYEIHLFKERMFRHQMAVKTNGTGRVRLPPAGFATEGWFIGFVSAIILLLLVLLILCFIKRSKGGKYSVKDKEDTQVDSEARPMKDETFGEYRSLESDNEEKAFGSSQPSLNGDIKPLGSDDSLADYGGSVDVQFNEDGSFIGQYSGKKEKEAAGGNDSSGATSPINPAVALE
Sequence of UniProt P38646 (P38646 whole entry): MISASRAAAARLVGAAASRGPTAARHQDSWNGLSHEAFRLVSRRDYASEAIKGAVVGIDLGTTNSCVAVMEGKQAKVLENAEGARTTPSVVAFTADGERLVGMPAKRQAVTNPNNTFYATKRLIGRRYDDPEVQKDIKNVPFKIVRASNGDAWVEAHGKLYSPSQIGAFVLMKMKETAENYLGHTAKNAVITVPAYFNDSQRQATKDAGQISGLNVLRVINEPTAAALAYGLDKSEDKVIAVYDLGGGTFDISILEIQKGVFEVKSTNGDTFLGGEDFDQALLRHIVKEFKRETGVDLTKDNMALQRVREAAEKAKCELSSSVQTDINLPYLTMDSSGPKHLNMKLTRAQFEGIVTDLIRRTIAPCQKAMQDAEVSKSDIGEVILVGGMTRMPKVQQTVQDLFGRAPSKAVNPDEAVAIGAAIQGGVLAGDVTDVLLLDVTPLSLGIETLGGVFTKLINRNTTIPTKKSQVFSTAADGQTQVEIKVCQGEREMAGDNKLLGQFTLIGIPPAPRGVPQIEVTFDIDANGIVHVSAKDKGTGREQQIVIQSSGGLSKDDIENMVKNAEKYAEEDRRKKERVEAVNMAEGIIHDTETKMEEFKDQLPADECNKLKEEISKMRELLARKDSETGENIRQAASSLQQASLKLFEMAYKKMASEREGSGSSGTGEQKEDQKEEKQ
Sequence of UniProt Q13813 (Q13813 whole entry): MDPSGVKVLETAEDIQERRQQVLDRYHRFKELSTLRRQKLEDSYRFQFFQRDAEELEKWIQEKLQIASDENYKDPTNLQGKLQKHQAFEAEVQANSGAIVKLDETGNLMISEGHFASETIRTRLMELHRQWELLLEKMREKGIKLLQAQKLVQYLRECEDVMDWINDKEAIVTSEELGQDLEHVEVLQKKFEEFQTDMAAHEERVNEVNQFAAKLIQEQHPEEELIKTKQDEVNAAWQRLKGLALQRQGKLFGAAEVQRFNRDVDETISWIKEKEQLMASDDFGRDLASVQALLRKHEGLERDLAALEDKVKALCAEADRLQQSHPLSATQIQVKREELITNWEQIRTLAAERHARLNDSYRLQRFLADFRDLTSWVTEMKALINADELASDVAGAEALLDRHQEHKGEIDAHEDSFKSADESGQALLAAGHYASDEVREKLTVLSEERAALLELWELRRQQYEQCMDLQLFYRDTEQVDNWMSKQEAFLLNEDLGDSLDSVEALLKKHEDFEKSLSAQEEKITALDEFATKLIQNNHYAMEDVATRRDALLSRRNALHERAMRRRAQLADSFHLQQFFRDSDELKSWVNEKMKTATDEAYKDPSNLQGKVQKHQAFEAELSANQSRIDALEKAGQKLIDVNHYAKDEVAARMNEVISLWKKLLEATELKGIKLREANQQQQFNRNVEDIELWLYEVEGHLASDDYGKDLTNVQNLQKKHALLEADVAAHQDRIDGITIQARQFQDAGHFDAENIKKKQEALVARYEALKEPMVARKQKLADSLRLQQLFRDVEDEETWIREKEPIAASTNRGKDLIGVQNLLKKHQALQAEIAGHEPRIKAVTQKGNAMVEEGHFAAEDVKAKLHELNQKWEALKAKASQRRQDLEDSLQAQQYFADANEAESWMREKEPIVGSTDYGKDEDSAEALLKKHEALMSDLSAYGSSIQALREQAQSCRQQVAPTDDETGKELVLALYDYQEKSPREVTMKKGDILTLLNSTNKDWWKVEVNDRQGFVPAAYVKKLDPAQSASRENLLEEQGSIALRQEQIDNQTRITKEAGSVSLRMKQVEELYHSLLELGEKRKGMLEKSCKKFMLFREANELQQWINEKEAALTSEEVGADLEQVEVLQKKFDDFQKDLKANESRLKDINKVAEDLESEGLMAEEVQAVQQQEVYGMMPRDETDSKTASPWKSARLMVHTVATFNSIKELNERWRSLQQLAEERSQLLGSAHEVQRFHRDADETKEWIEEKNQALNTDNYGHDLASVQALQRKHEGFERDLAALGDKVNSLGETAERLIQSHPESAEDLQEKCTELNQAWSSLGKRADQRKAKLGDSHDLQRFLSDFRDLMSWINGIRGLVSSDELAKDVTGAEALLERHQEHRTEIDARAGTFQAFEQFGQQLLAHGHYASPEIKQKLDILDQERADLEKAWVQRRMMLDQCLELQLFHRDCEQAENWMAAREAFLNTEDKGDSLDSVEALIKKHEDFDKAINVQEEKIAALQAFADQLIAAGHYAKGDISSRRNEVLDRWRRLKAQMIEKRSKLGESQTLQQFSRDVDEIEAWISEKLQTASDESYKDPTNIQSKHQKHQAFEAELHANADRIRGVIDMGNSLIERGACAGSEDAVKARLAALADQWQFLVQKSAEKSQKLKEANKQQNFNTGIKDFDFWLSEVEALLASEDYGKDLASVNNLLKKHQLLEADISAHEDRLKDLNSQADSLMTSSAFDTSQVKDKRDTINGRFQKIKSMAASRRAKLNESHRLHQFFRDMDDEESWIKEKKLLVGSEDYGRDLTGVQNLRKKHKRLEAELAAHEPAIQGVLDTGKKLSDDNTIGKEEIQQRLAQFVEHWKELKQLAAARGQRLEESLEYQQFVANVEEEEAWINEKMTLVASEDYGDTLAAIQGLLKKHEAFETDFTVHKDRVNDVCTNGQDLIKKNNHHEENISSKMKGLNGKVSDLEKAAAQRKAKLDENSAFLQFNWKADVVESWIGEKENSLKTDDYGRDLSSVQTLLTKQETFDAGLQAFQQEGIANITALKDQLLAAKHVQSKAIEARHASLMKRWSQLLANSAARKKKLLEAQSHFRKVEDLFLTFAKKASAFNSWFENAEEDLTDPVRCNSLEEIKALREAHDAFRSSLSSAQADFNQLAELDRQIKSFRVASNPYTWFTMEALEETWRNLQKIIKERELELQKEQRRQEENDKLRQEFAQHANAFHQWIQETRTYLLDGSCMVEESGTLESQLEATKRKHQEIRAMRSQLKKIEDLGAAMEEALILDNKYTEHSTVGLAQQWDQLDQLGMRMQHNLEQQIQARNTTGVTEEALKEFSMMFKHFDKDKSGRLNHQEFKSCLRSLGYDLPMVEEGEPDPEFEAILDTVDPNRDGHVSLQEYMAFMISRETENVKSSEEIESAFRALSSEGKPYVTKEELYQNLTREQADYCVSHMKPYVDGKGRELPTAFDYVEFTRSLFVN
Sequence of UniProt Q5T9A4 (Q5T9A4 whole entry): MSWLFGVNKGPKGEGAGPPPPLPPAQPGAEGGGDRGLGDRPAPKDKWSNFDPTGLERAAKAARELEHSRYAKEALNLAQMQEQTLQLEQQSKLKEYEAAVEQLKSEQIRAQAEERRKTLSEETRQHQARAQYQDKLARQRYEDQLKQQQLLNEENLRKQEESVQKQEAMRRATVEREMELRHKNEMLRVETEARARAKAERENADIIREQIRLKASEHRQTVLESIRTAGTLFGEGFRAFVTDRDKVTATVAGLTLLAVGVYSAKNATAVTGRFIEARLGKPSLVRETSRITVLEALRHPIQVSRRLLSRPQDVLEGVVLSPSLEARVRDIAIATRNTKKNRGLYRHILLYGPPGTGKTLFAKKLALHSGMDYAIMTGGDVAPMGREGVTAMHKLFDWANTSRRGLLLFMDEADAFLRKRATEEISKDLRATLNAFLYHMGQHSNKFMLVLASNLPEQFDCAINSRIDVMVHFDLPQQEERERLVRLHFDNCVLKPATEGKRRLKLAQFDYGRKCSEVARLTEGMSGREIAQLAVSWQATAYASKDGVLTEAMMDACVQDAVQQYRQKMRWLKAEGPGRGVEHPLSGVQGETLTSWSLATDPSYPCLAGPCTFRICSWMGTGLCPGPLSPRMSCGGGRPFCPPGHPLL

| Target | lysine labeling ratio R10:1 |
| --- | --- |
| ACTN4 (lysine site: K643) (UniProt O43707) | 7.08 (inactive) |
| SERPINH1 (lysine site: K413) (UniProt P50454) | 4.84 (inactive) |
| RPS3 (lysine site: K75) (UniProt P23396) | 2.68 (inactive) |
| CD55 (lysine site: K161) (UniProt P08174) | 0.828 (active) |
| DYNC1H1 (lysine site: K2286) (UniProt Q14204) | 1.93 (active) |
| ROR2 (lysine site: K97) (UniProt Q01974) | 6.68 (inactive) |
| ENO1 (lysine site: K262) (UniProt P06733) | 2.83 (inactive) |
| PROCR (lysine site: K192) (UniProt Q9UNN8) | 2.15 (inactive) |
| ATAD3B (lysine site: K46) (UniProt Q5T9A4) | 3.54 (inactive) |
| EGFR (lysine site: K489) (UniProt P00533) | 1.31 (active) |
| NEGR1 (lysine site: K98) (UniProt Q7Z3B1) | 5.29 (inactive) |
| GPI (lysine site: K454) (UniProt P06744) | 2.77 (inactive) |
| SPTAN1 (lysine site: K825) (UniProt Q13813) | 4.08 (inactive) |
| CD58 (lysine site: K62) (UniProt P19256) | 5.48 (inactive) |
| MTHFD2 (lysine site: K50) (UniProt P13995) | 3.56 (inactive) |
| AK2 (lysine site: K28) (UniProt P54819) | 10.2 (inactive) |
| TNFRSF10A (lysine site: K191) (UniProt O00220) | 6.6 (inactive) |
| FOLR1 (lysine site: K97) (UniProt P15328) | 4.12 (inactive) |
| NUMA1 (lysine site: K1024) (UniProt Q14980) | 1.17 (active) |
| UniProt P62805 (lysine site: K32) | 7.5 (inactive) |

| Target | lysine labeling ratio R10:1 |
| --- | --- |
| UniProt P62913 (lysine site: K154) | 2.92 (inactive) |
| AHCY (lysine site: K204) (UniProt P23526) | 1.25 (active) |
| FLNA (lysine site: K92) (UniProt P21333) | 5.97 (inactive) |
| L1CAM (lysine site: K568) (UniProt P32004) | 3.06 (inactive) |
| HSPA9 (lysine site: K143) (UniProt P38646) | 2.54 (inactive) |
| UniProt Q15149 (lysine site: K597) | 3.48 (inactive) |
| PLS3 (lysine site: K315) (UniProt P13797) | 1.71 (active) |
| HSPA9 (lysine site: K567) (UniProt P38646) | 2.96 (inactive) |
| SPTAN1 (lysine site: K441) (UniProt Q13813) | 2.17 (inactive) |
| L1CAM (lysine site: K230) (UniProt P32004) | 5.86 (inactive) |
| LAMC1 (lysine site: K1566) (UniProt P11047) | 0.555 (active) |
| UniProt Q15149 (lysine site: K3968) | 2.71 (inactive) |
| UniProt P55145 (lysine site: K45) | 4 (inactive) |
| UniProt Q13275 (lysine site: K62) | 3.35 (inactive) |
| SLC3A2 (lysine site: K615) (UniProt P08195) | 3.54 (inactive) |
| TPI1 (lysine site: K188) (UniProt P60174) | 4.28 (inactive) |
| TXNRD1 (lysine site: K245) (UniProt Q16881) | 7.79 (inactive) |
| L1CAM (lysine site: K378) (UniProt P32004) | 14 (inactive) |
| TFRC (lysine site: K180) (UniProt P02786) | 2.39 (inactive) |
| ITGA6 (lysine site: K511) (UniProt P23229) | 14.7 (inactive) |
